ChEMBL document CHEMBL3988442, “University of Dundee, Small-Polar-MMV Screening Library” (2021)
Screen size: about 69,000 compounds; about 950 (1.4%) showed an effect of 50% or more. The entries come from a sample that favours strong results as a whole.

What follows are compounds tested on Mycobacterium tuberculosis (assay: Cornell M. t heat shock assay; note: in the data most compounds retested in dose-response had high values).
Type: functional, organism-based
Design: dose or concentration left out as unconfirmed
`Cc1cccc(NC(=O)C2(n3cnnn3)CCCCC2)n1` was tested, and the “Percent Effect” value was -23.83%. In the case of `Cn1cc(CN2CCCC23CCN(C(=O)c2ccccn2)CC3)cn1.O=C(O)C(F)(F)F`, the “Percent Effect” value was -28.64%. `Cc1ccc(-c2nc(CNS(=O)(=O)N(C)C)[nH]c2-c2ccccn2)cc1` was tested, and the “Percent Effect” value was 101.5%. With `CS(=O)(=O)N1CCOCC2(CCN(c3ccccn3)C2)C1.O=C(O)C(F)(F)F` (stereo unspecified) the “Percent Effect” value was -2.08%. In the case of `CC(C)NC(=O)N1CCC2(CCC(=O)N2CCN(C)C)CC1.O=C(O)C(F)(F)F`, the “Percent Effect” value was -12.81%. For `O=C(O)C(F)(F)F.O=C(O)C(F)(F)F.O=C(c1ccco1)N1C[C@@H]2OCCN(CCN3CCCC3)[C@@H]2C1`, the “Percent Effect” value was -4.474%. For `Cc1c(Cl)cccc1S(=O)(=O)N1C[C@@H]2CC[C@H](C1)N(C)C2=O`, the “Percent Effect” value was -18.96%. In the case of `Cc1ccc(Cl)cc1N1CCC(CNC(=O)CC(F)(F)F)C1` (stereo unspecified), the “Percent Effect” value was 28.09%. For `Cc1cnn(CC(C)NCc2csc(-c3ccco3)n2)c1` (stereo unspecified), the “Percent Effect” value was 29.87%. `CCCc1noc(CN2CCCC2c2ccsc2)n1` (stereo unspecified) was tested, and the “Percent Effect” value was 4.131%. In the case of `Cc1ccc(CNCCC(O)(c2nccn2C)C(F)(F)F)o1` (stereo unspecified), the “Percent Effect” value was -16.27%. With `O=C(O)CC(O)(CC(=O)O)C(=O)O.c1ccc([C@@H]2CN(Cc3cccnc3)C[C@H]2c2cc[nH]n2)cc1` the “Percent Effect” value was -3.502%. With `O=C(CN1CCCC(c2ccn[nH]2)C1)N1CCCc2ccccc21` (stereo unspecified) the “Percent Effect” value was -24.99%. For `CNC(=O)CN1CCOCC2(CCCN(Cc3ccsc3)C2)C1.O=C(O)C(F)(F)F.O=C(O)C(F)(F)F` (stereo unspecified), the “Percent Effect” value was -10.69%. With `O=c1[nH]c(-c2ccccc2)nc2c1CCN(S(=O)(=O)N1CCCC1)C2` the “Percent Effect” value was 5.135%. For `CN(Cc1c(F)cccc1Cl)C(=O)Cn1cnc(C#N)n1`, the “Percent Effect” value was -1.386%. In the case of `Cc1nc(C)n(CC2CCCN2Cc2ncc(C(C)(C)C)o2)n1` (stereo unspecified), the “Percent Effect” value was 8.269%. `CN(C)C(=O)CCCNc1ncc2c(n1)CCN2c1ccccc1` was tested, and the “Percent Effect” value was 14.48%. For `Cc1cccc(NC(=O)CN2C(=O)CC(C)(C)c3ccccc32)n1`, the “Percent Effect” value was -2.777%. In the case of `Cc1ccc(CN2CCn3cc(CN4CCN(C)CC4)nc3C2)cc1.O=C(O)C(F)(F)F.O=C(O)C(F)(F)F.O=C(O)C(F)(F)F`, the “Percent Effect” value was -4.711%. In the case of `CC(C)c1ncc2c(n1)CN(Cc1nc(Cc3ccccc3)no1)CC2`, the “Percent Effect” value was 21.5%. For `CCc1nc2ccccc2c(=O)n1CC1(O)CCNCC1.Cl`, the “Percent Effect” value was -1.704%. For `O=C(NCCc1c[nH]c2ccccc12)C1(n2cnnn2)CCCCC1`, the “Percent Effect” value was 102.3%. `OCC1N(Cc2ccc(F)cc2)[C@H]2CC[C@]1(O)CC2` (stereo partly specified) was tested, and the “Percent Effect” value was 36.63%. For `CC(C)c1nnc2n1CC(CNCc1ccncc1)CC2` (stereo unspecified), the “Percent Effect” value was 107%. For `COc1cccc(OC)c1CNC(Cc1ccsc1)c1ccc(C)cn1` (stereo unspecified), the “Percent Effect” value was 103.5%. With `CCn1c(CN(C)Cc2cnc(C)s2)nc2cc(F)ccc21` the “Percent Effect” value was -9.437%. With `CN(C)C1CCN(C(=O)c2cc(-c3ccn(C)n3)n3ccccc23)CC1.O=C(O)C(F)(F)F` the “Percent Effect” value was 44.75%. For `c1cnn(CC2CN(c3ncnc4ccsc34)CCO2)c1` (stereo unspecified), the “Percent Effect” value was 105.5%. For `Cc1noc(C)c1CCC(=O)N1CCN(CCn2cncn2)CC1`, the “Percent Effect” value was 78.74%. With `COc1cc(CNCC(O)c2ccccc2)cc2c1OCO2.Cl` (stereo unspecified) the “Percent Effect” value was -7.292%. For `CC(C)N(C)Cc1cnc2n1CCN(Cc1ccco1)C2.O=C(O)C(F)(F)F.O=C(O)C(F)(F)F`, the “Percent Effect” value was -12.15%. For `Cc1nc(CN2C(=O)CCC23CCN(Cc2ccoc2)CC3)cs1.O=C(O)C(F)(F)F.O=C(O)C(F)(F)F`, the “Percent Effect” value was -26.87%. With `Clc1ccc(COCC2CCN(Cc3ccccn3)CC2)cc1.O=C(O)C(=O)O` the “Percent Effect” value was 53.14%. In the case of `CN(C)CCN1C(=O)C2(CCN(CC3CC3)CC2)c2ccccc21.O=C(O)C(F)(F)F.O=C(O)C(F)(F)F`, the “Percent Effect” value was 2.693%. With `COCC(=O)N1CCC2(CC1)C(=O)N(Cc1cccnc1)CCN2C.O=C(O)C(F)(F)F.O=C(O)C(F)(F)F` the “Percent Effect” value was -22.77%. For `COCCC(=O)N1CC2(CCN(Cc3ccccc3Cl)CC2)C1.O=C(O)C(F)(F)F`, the “Percent Effect” value was 12.96%. `COC(=O)Cn1c(=O)nc2n1C(=O)N(c1ccc(C)cc1)C2` was tested, and the “Percent Effect” value was 3.714%. `CC(=O)N1CCC(c2nccnc2Nc2ncc(C)s2)CC1` was tested, and the “Percent Effect” value was 55.53%. `c1ccc2sc(N3CCN(c4ncnc5c4CCC5)CC3)nc2c1` was tested, and the “Percent Effect” value was -9.42%. `Cc1cc(C)cc(N2CCN(C(=O)CCN3C[C@@H]4CC[C@H]3C4)CC2=O)c1` was tested, and the “Percent Effect” value was -4.633%. With `CCOCC(=O)Nc1ncn(Cc2cccc(Br)c2)n1` the “Percent Effect” value was -16.14%. `Cc1nccn1CCCn1cncc1-c1ccc2c(c1)CCCN2C.Cl` was tested, and the “Percent Effect” value was -22.83%. With `Cc1ccc(N2CCC(N3C[C@@H](CN(C)C)[C@@H](CO)C3)CC2)cc1` the “Percent Effect” value was -10.07%. For `CC(c1cccc(-c2ncccc2C#N)c1)N(C)C` (stereo unspecified), the “Percent Effect” value was 73.93%. In the case of `CSc1[nH]nc(NC(=O)c2ccccc2)c1C#N`, the “Percent Effect” value was -4.998%. `CN(C)C(=O)c1ccc2c(c1)N(C)C(CC(=O)NCc1ccno1)CO2` (stereo unspecified) was tested, and the “Percent Effect” value was 79.27%. With `CCn1cc(CNc2ccc(N(C)CCOC)cn2)cn1` the “Percent Effect” value was 57.45%. `O=C(CCC1CCCC1)N1CCC(c2ncc3c(n2)CCNC3)CC1` was tested, and the “Percent Effect” value was 14.08%. With `COC1CN(C(=O)OCC(C)C)CCC(=O)N(C)c2ccccc21` (stereo unspecified) the “Percent Effect” value was 53.04%. For `CCN(C)c1ncnc2c1CCN(Cc1ccsc1)CC2.O=C(O)C(F)(F)F.O=C(O)C(F)(F)F`, the “Percent Effect” value was -17.94%. `CCN1CC2(CCOCC2)c2cc(NS(=O)(=O)CC)ccc21.O=C(O)C(F)(F)F` was tested, and the “Percent Effect” value was 51.54%. For `CN1CCCN(C(=O)c2cnsn2)c2cc(F)ccc21`, the “Percent Effect” value was -35.83%. In the case of `FC1(F)CCN(Cc2ccncc2)CC12CCN(Cc1ccccn1)C2.O=C(O)C(F)(F)F.O=C(O)C(F)(F)F.O=C(O)C(F)(F)F` (stereo unspecified), the “Percent Effect” value was -15.56%. For `CS(=O)(=O)N1CC(=O)N(CCCc2ccccc2)CC(O)C1` (stereo unspecified), the “Percent Effect” value was -9.009%. In the case of `CN(C)S(=O)(=O)NCc1cccnc1Oc1ccc(F)cc1F`, the “Percent Effect” value was -13.26%. For `COC(=O)C(NC(=O)c1ccc(N(C)C)nc1)c1ccccc1` (stereo unspecified), the “Percent Effect” value was 22%. In the case of `O=C(N[C@@H]1CN(CC2CC2)[C@@H]2CCCO[C@@H]21)c1cscn1.O=C(O)C(F)(F)F`, the “Percent Effect” value was 21.59%. `CNCCCNc1nc(C2CCCC2)nc2c1cnn2C` was tested, and the “Percent Effect” value was -14.72%. For `CN(C)[C@@H]1CN(C(=O)Cc2cccc(F)c2)[C@@H]2CCCO[C@H]12.O=C(O)C(F)(F)F`, the “Percent Effect” value was -1.237%. With `CC(=O)N1CCCC1c1cccc(Cc2ccccc2F)n1` (stereo unspecified) the “Percent Effect” value was -21.24%. With `CCCC(=O)NC1CCc2c(ccc(=O)n2Cc2csc(C)n2)C1.O=C(O)C(F)(F)F` (stereo unspecified) the “Percent Effect” value was 46.41%. In the case of `O=C(O)C(F)(F)F.O=C(c1ccncn1)N1CCC[C@]2(C[C@H](Oc3ncccc3F)CO2)C1`, the “Percent Effect” value was -22.98%. With `CC(C)OCCCN(Cc1ccncc1)Cc1cc(F)ccc1F.Cl` the “Percent Effect” value was -8.981%. With `CCc1ccc(C(=O)N2CCN(CC(C)O)CC2)o1` (stereo unspecified) the “Percent Effect” value was 14.22%. With `COc1ccccc1[C@@H]1CN(Cc2cc(C(C)(C)C)[nH]n2)C[C@H]1C(=O)O` the “Percent Effect” value was 79.87%. For `CC(=O)OC1CN(c2nc3c(C)cccc3s2)C1`, the “Percent Effect” value was -13.72%. `CCn1nc(C)c(NC(=O)c2cc(NC(=O)C3CC3)n(C)n2)c1C` was tested, and the “Percent Effect” value was -24.03%. For `COCC(=O)NC1CC2(CCN(CCN(C)C)CC2)c2ccccc21` (stereo unspecified), the “Percent Effect” value was 10.28%. For `CCN1C[C@H]2C[C@H](C(=O)NCc3cccnc3)[C@@H](C1)O2`, the “Percent Effect” value was -4.927%. `CCN(CC)C1CCN(C(=O)c2cc3cc(C)cc(C)c3nc2C)CC1.Cl` was tested, and the “Percent Effect” value was 6.865%. `Cc1ccccc1CN1C[C@@H]2COC[C@]2(CNC(=O)C2CCC2)C1.O=C(O)C(F)(F)F` was tested, and the “Percent Effect” value was 17.62%. With `Cc1cc(Cc2cccc(C(F)(F)F)c2)cc(C2CCCNC2)n1` (stereo unspecified) the “Percent Effect” value was 52.39%. In the case of `O=C(c1c[nH]c2ccccc2c1=O)N1CCSCC1`, the “Percent Effect” value was 105.4%. In the case of `O=C(Cc1ccccc1)N1CC[C@H]2[C@@H]1CCC(=O)N2Cc1ccncc1.O=C(O)C(F)(F)F`, the “Percent Effect” value was -22.84%. `CC(=O)N1CCc2c(nc(N(C)C)nc2NCCc2cccs2)C1` was tested, and the “Percent Effect” value was 53.71%. `Cc1nc(CN2CCc3cc(C(=O)O)c(N(C)C)nc3CC2)cs1.O=C(O)C(F)(F)F.O=C(O)C(F)(F)F` was tested, and the “Percent Effect” value was 3.488%. For `CC(C)(C)c1nc(CN2CCCC2c2nnc3ccccn23)no1` (stereo unspecified), the “Percent Effect” value was 0.5342%. For `CC(C)NC(=O)N1CCc2ncnc(-c3ccncc3)c2CC1.O=C(O)C(F)(F)F`, the “Percent Effect” value was 36.54%. `Cc1cccc(CN2C[C@@H](C)[C@@]3(CCN(CC(=O)N(C)C)C3=O)C2)c1.O=C(O)C(F)(F)F` was tested, and the “Percent Effect” value was -6.766%. In the case of `CC(=O)N1CCC(c2nc3ccc(NC4CCC4)cn3n2)CC1.O=C(O)C(F)(F)F`, the “Percent Effect” value was 21.7%. In the case of `O=C(CC1CC1)N1CCc2ncc(CN3CCOCC3)n2CC1.O=C(O)C(F)(F)F`, the “Percent Effect” value was 2.118%. `Cc1ccc(CNC(c2ccccc2)c2nccn2C)cc1.Cl` (stereo unspecified) was tested, and the “Percent Effect” value was 106.1%. For `Cl.Cl.O=C(N[C@@H]1CN[C@H]2CCCO[C@H]21)c1cccnc1`, the “Percent Effect” value was -32.33%. With `CCn1c(CN(C)Cc2cnc(C)s2)nc2c(F)cccc21` the “Percent Effect” value was -32.12%. In the case of `CNCC(=O)N1CCCC(c2nccnc2Oc2cccc(F)c2)C1.Cl` (stereo unspecified), the “Percent Effect” value was -3.012%. In the case of `Cn1c(N2CCOCC2)nc2cc(C(=O)N3CCCOCC3)ccc21`, the “Percent Effect” value was -23.59%. `Cc1cc(C2CCCN(CC(=O)Nc3nc4c(s3)CCC4)C2)n[nH]1` (stereo unspecified) was tested, and the “Percent Effect” value was 104%. With `Clc1ccc(OCCNCCn2cccn2)cc1` the “Percent Effect” value was -6.93%. In the case of `O=C(O)C(F)(F)F.O=C(c1cscn1)N1CCC2(CN(Cc3ccoc3)C2)C1`, the “Percent Effect” value was -1.882%. In the case of `CCOC(=O)CSc1nnc([C@@H](N)C(C)C)o1.Cl`, the “Percent Effect” value was -3.757%.
